One may read the AC50 as the concentration giving half of the maximal activity seen.

These results are taken from PubChem BioAssay (EPA / NIEHS).

Each structure is given as a SMILES string. Activity calls are given as the source filed them. How the source made its calls: active means hit-call score of the fitted dose curve at least 0.9, where 1 is the maximum; inactive means score below 0.9.

A short description of assay [1]: ATG_E_Box_CIS: Attagene CIS-FACTORIAL HepG2 Assay for human Enhancer Box (E-box) (AID 2282936). As to conditions: HepG2 E-box cis-reporter transcription, actives raise or lower the signal. Summed up:
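Cells: HepG2 (human liver), transient MRTU transfection. Exposure 24 h. RNA → oligo(dT) RT → PCR → 6-FAM label → HpaI → CE. Activity fitted both directions relative to DMSO.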

The nature of assay [2]: ATG_M_61_CIS: Attagene CIS-FACTORIAL HepG2 Assay for M61 Transcription Factor (Internal Marker) (AID 2282937). The following applies: HepG2 Attagene CIS-FACTORIAL M61 internal marker reporter; actives raise or lower the signal. The procedure, abridged:
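Readout: fluorescent reporter mRNA fragments resolved by capillary electrophoresis after RT-PCR. Transiently transfected human HepG2 cells carried MRTU constructs reporting endogenous TF activity; 24 h chemical exposure; gain or loss of signal fitted relative to DMSO.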

Assay [3] in a line: ATG_EGR_CIS: Attagene CIS-FACTORIAL HepG2 Assay for human Early Growth Response 1 (EGR1) (AID 2282938). The following applies: HepG2 Attagene CIS-FACTORIAL EGR reporter mRNA; actives raise or lower the signal. The procedure, abridged: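 Read-out: fluorescent reporter-mRNA fragments resolved by capillary electrophoresis after RT-PCR, 24 h post-dose in transiently transfected HepG2. Endogenous transcription-factor activity reported via cis-element-regulated reporter units; gain or loss fitted relative to DMSO.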

Assay [4] can be described thus: ATG_M_19_CIS: Attagene CIS-FACTORIAL HepG2 Assay for M19 Transcription Factor (Internal Marker) (AID 2282939). The following applies: HepG2 Attagene CIS-FACTORIAL M19 internal marker reporter; actives raise or lower the signal. The procedure, abridged:
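Chemical-treated HepG2 (24 h) with MRTU constructs; reporter transcripts detected by fluorescent RT-PCR fragment analysis on capillary electrophoresis. Internal background marker, DMSO as baseline.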

The nature of assay [5]: ATG_Ets_CIS: Attagene CIS-FACTORIAL HepG2 Assay for human Erythroblast Transformation Specific (ETS) (AID 2282941). As to conditions: HepG2 ETS cis-reporter transcription, actives raise or lower the signal. Summed up:
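Steps: transfect HepG2 with multiple reporter units; treat compound 24 h; isolate RNA, DNase-treat, reverse-transcribe; PCR-amplify, label with 6-FAM, digest with HpaI; separate by capillary electrophoresis. Activity fitted both directions versus DMSO.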

For assay [6], the target named is Hepatocyte nuclear factor 3-beta (Homo sapiens) (UniProt Q9Y261). Briefly: ATG_FoxA2_CIS: Attagene CIS-FACTORIAL HepG2 Assay for human Forkhead box A2 (FOXA2) (AID 2282942). As to conditions: HepG2 cis-reporter transcription factor activity, 24 h; actives raise or lower the signal. The procedure, abridged:
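Readout: fluorescent reporter transcripts resolved by capillary electrophoresis after RT-PCR. Transiently transfected HepG2, 24 h compound exposure, endogenous TF activity at cis promoter elements. Gain or loss of signal fitted relative to DMSO.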

Assay [7] can be described thus: ATG_FoxO_CIS: Attagene CIS-FACTORIAL HepG2 Assay for human Forkhead box O (FoxO) (AID 2282943). The following applies: HepG2 Attagene cis-reporter, FoxO element, mRNA; actives raise or lower the signal. The procedure, abridged: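 Human hepatoma HepG2 cells carry transiently introduced reporter transcription units controlled by cis promoter elements. Chemical treatment lasted 24 h, and mRNA signal was compared with DMSO.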

Assay [8] in a line: ATG_GATA_CIS: Attagene CIS-FACTORIAL HepG2 Assay for human GATA Binding Protein (AID 2282944). As to conditions: HepG2 GATA cis-element reporter, Attagene multiplex mRNA; actives raise or lower the signal. Summed up:
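Transfected cis-reporter HepG2 cells were treated with chemicals for 24 hours. Total RNA was then converted to cDNA, amplified with reporter-specific primers and analysed by fluorescent capillary electrophoresis, using DMSO-treated wells as baseline.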

The nature of assay [9]: ATG_GLI_CIS: Attagene CIS-FACTORIAL HepG2 Assay for human Zinc Finger Protein GLI1 (AID 2282945). As to conditions: HepG2, Attagene cis-factorial reporter mRNA, GLI element; actives raise or lower the signal. Summed up: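 Bidirectional curve fits relative to DMSO, using reporter mRNA levels from RT-PCR plus capillary electrophoresis. Cells were HepG2 transiently carrying cis-regulated reporter constructs, harvested 24 h after dosing.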

A short description of assay [10]: ATG_GRE_CIS: Attagene CIS-FACTORIAL HepG2 Assay for human Glucocorticoid Response Elements (GRE) (AID 2282947). As to conditions: HepG2 GRE cis-reporter, Attagene multiplex mRNA; actives raise or lower the signal. Summed up: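 Transient MRTU transfection of human HepG2 liver cells; cis-regulated reporters report endogenous factors. 24 h dosing → RNA isolation → RT-PCR → 6-FAM primer extension → HpaI cut → CE fragment analysis. Bidirectional fit, DMSO negative control.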

A short description of assay [11]: ATG_ISRE_CIS: Attagene CIS-FACTORIAL HepG2 Assay for human Interferon Regulatory Factor 1 (IRF1) binding to an Interferon-Stimulated Response Element (ISRE) (AID 2282948). The following applies: HepG2 ISRE cis-reporter (Attagene), mRNA transcription readout; actives raise or lower the signal. Summed up:
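Transfected HepG2 (multiple reporter transcription units, cis elements) dosed 24 h. RNA → oligo(dT) RT → PCR → 6-FAM primer extension → HpaI → CE. DMSO = negative control/baseline.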

Assay [12] is described as follows: ATG_M_32_CIS: Attagene CIS-FACTORIAL HepG2 Assay for M32 Transcription Factor (Internal Marker) (AID 2282949).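 Further: background control marker of the multiplexed CIS panel rather than a real target.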 As to conditions: HepG2 Attagene cis-factorial M32 reporter, mRNA; actives raise or lower the signal. The procedure, abridged: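 HepG2 cells transiently transfected with multiplexed cis-regulated reporter units, dosed 24 h. Reporter mRNA quantified by RT-PCR, 6-FAM labelling, HpaI digestion and capillary electrophoresis; bidirectional fit vs DMSO.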

Assay [13] is described as follows: ATG_M_06_CIS: Attagene CIS-FACTORIAL HepG2 Assay for M06 Transcription Factor (Internal Marker) (AID 2282950). The following applies: HepG2 Attagene CIS-FACTORIAL M06 internal marker reporter; actives raise or lower the signal. Summed up:
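Cells (HepG2, transiently carrying cis-driven reporter units) receive chemical for 24 h before RNA isolation. Reporter cDNA is PCR-amplified, FAM-labelled by primer extension, HpaI-digested and sized on a capillary analyser.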

For assay [14], the target named is Hepatocyte nuclear factor 6 (Homo sapiens) (UniProt Q9UBC0). Briefly: ATG_HNF6_CIS: Attagene CIS-FACTORIAL HepG2 Assay for human Hepatocyte Nuclear Factor 6 (HNF6) (AID 2282952). As to conditions: HepG2 Attagene cis-factorial HNF6 reporter transcription; actives raise or lower the signal. Summed up:
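HepG2 cells transiently transfected with cis-element-driven multiple reporter transcription units, dosed 24 h; reporter mRNA quantified by RT-PCR, FAM primer extension, HpaI digestion and capillary electrophoresis; bidirectional fit versus DMSO baseline.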

In assay [15] the target is Heat shock factor protein 1 (Homo sapiens) (UniProt Q00613). Briefly: ATG_HSE_CIS: Attagene CIS-FACTORIAL HepG2 Assay for human Heat Shock Transcription Factor 1 (HSE) (AID 2282953). The following applies: HepG2 HSE cis-reporter, Attagene RNA transcription; actives raise or lower the signal. The procedure, abridged: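 Liver-derived HepG2 cells carry transiently introduced multiple reporter units governed by cis promoters. Reporter RNA measured 24 h post-dose through reverse transcription, PCR amplification, fluorescent labelling and capillary electrophoresis, normalised to DMSO.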

Assay [16] in a line: ATG_MRE_CIS: Attagene CIS-FACTORIAL HepG2 Assay for human Metal Responsive Element (MRE) (AID 2282954). The following applies: HepG2 MRE cis-reporter transcription, Attagene multiplex; actives raise or lower the signal. Summed up:
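Transient MRTU transfection of HepG2 (FuGene 6); 24 h dosing; total RNA → oligo(dT) RT, PCR, 6-FAM primer extension, HpaI cut, CE. Bidirectional fit vs DMSO.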

The nature of assay [17]: ATG_PBREM_CIS: Attagene CIS-FACTORIAL HepG2 Assay for human Phenobarbital-responsive Enhancer Module (PBREM) (AID 2282955). As to conditions: HepG2 PBREM cis-reporter, Attagene multiplexed transcription; actives raise or lower the signal. Summed up: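 Reporter mRNA read by RT-PCR, 6-FAM primer extension, HpaI digestion and capillary electrophoresis. Transfected HepG2 cells, 24 h compound exposure. Gain or loss of signal fitted bidirectionally relative to DMSO baseline.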

For assay [18], the target named is Bile acid receptor (Homo sapiens) (UniProt Q96RI1). Briefly: ATG_IR1_CIS: Attagene CIS-FACTORIAL HepG2 Assay for human Nuclear Receptor Subfamily 1 Group H Member 4 (NR1H4), IR1 submotif (AID 2282946). As to conditions: IR1 reporter transcription, actives raise or lower the signal. Summed up: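 Cells (human HepG2) carry transiently transfected cis-promoter reporter transcription units. Compounds are incubated 24 h, total RNA is reverse-transcribed and amplified, and labelled fragments are resolved by capillary electrophoresis. Curves use DMSO as baseline.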

The target of assay [19] is Hypoxia-inducible factor 1-alpha (Homo sapiens) (UniProt Q16665). Briefly: ATG_HIF1a_CIS: Attagene CIS-FACTORIAL HepG2 Assay for human Hypoxia Inducible Factor 1 (HIF1A) (AID 2282951). The following applies: HepG2 Attagene cis-factorial HIF1a reporter transcription; actives raise or lower the signal. The procedure, abridged: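 RT-PCR/capillary electrophoresis fluorescence readout of reporter transcripts from endogenous-TF-driven cis elements in transfected HepG2 cells, 24 h exposure; activity fitted in both directions against DMSO controls.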
Hypoxia-inducible factor 1-alpha (Homo sapiens), sequence (Q16665 whole entry, looked up): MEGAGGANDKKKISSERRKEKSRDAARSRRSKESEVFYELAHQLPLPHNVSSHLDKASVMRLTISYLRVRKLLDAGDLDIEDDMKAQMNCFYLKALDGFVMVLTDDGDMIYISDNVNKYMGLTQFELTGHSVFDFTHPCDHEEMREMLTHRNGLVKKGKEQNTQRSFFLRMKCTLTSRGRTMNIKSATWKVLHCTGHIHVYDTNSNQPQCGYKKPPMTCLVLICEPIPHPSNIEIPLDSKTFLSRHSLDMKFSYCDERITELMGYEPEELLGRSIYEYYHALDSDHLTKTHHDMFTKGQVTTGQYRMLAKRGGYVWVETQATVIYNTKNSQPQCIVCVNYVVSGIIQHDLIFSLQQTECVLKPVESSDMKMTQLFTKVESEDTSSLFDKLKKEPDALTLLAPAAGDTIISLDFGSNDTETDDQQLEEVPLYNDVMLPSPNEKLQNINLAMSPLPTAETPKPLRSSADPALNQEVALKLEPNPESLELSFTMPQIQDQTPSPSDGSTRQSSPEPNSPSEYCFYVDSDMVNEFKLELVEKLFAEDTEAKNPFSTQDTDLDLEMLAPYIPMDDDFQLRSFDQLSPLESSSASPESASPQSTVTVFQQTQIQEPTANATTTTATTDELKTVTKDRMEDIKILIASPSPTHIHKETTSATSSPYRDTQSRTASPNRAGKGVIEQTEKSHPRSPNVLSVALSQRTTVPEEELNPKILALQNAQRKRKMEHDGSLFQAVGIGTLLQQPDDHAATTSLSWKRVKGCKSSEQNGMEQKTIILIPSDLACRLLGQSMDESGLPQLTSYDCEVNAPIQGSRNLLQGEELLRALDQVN

Hepatocyte nuclear factor 3-beta (Homo sapiens), sequence (Q9Y261 whole entry, looked up): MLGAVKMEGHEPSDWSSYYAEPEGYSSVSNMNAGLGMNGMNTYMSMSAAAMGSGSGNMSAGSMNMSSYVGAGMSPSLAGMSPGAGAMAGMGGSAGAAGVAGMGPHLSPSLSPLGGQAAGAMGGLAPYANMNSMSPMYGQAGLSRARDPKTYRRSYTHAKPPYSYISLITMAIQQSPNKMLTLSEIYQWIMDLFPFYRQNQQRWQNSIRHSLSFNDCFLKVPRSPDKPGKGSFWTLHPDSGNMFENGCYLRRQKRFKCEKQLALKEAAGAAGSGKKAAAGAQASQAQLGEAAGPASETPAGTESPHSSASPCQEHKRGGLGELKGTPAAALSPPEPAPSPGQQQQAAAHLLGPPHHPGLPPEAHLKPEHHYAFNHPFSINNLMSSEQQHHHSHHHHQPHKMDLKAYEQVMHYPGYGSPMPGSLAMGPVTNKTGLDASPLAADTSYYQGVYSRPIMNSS
Hepatocyte nuclear factor 6 (Homo sapiens), sequence (Q9UBC0 whole entry, looked up): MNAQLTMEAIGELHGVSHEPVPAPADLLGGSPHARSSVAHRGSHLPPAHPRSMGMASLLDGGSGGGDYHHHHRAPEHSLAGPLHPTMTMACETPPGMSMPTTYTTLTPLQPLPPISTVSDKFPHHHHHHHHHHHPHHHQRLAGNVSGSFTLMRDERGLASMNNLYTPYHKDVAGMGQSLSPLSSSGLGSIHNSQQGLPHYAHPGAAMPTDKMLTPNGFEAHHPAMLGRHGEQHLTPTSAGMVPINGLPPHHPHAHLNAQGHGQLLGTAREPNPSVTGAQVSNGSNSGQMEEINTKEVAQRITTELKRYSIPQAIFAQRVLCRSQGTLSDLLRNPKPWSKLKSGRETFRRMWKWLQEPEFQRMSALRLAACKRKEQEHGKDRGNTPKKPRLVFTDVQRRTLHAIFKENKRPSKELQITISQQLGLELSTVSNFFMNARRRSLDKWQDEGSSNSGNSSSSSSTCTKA
Heat shock factor protein 1 (Homo sapiens), sequence (Q00613 whole entry, looked up): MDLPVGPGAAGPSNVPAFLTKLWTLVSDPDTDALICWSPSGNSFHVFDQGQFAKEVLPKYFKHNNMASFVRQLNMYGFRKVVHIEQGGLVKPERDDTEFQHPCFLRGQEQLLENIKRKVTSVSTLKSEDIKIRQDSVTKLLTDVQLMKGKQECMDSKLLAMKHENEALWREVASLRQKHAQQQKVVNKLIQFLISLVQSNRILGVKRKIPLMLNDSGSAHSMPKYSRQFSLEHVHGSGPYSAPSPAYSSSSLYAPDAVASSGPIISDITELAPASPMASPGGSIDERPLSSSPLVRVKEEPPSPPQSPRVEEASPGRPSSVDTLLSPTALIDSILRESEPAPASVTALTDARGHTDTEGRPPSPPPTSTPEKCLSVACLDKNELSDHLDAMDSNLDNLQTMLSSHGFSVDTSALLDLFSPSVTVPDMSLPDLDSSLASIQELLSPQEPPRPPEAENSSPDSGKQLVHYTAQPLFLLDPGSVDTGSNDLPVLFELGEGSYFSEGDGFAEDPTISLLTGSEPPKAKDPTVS
Bile acid receptor (Homo sapiens), sequence (Q96RI1 whole entry, looked up, the tested form may be a part): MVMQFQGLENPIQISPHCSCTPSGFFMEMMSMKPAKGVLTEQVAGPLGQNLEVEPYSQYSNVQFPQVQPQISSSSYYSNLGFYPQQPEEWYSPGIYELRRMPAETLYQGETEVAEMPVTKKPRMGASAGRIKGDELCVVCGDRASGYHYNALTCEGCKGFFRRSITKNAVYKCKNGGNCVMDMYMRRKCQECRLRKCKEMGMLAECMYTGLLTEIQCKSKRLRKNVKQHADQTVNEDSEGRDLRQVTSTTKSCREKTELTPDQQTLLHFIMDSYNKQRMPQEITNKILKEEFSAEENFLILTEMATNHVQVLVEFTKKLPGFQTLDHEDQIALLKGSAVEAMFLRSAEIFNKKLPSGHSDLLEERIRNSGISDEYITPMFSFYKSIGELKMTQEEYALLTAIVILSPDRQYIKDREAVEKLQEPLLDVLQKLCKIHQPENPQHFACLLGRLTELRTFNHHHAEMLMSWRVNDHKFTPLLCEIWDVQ

`C[C@]12CCC(=O)C=C1CC[C@@H]1[C@@H]2C(=O)C[C@@]2(C)[C@H]1CC[C@]2(O)C(=O)CO`: the outcome in assay [1], in assay [2], in [3], in assay [4], in [5] and in assay [6] was inactive. The molecule was called inactive in assay [7], in [8], in [9], in assay [10], in assay [11] and in assay [12]. For the same molecule, the result in assay [13], in assay [14], in [15], in assay [16] and in assay [17] was inactive.

As for `CC(C)(C)C(=O)C=Cc1ccc(Cl)cc1`, the AC50 in assay [1] is 165 µM (active); in assay [2] it was 148 µM (active); in [3], 30.2 µM (active); in assay [6] it was 178 µM (active); in assay [9], 59.1 µM (active); in assay [18], 10 µM (active). Also, the AC50 in assay [11] was 24.9 µM (active); in assay [12], 132 µM (active); in [13], 148 µM (active); in assay [19] it was 26.3 µM (active); in assay [14], 23.6 µM (active); in [15], 34.3 µM (active). Besides, in [16], the AC50 is 34 µM (active). Besides, the result in [4], in assay [5], in assay [7], in [8], in assay [10] and in assay [17] was inactive.

On to `CCCCCCCOC(=O)CCC`, for which the outcome in [1], in assay [2], in assay [3], in assay [4], in assay [5] and in assay [6] was inactive. Besides, the outcome in [7], in assay [8], in [9], in [10], in [11] and in assay [12] was inactive. The outcome in [13], in assay [19], in [14], in [15], in assay [16] and in assay [17] was inactive.

With `CC(C)(Oc1ccc(C2CC2(Cl)Cl)cc1)C(=O)O` (stereo unspecified), the result in [1], in [2], in [3], in [4], in assay [5] and in [6] was inactive. In addition, the molecule was called inactive in assay [7], in assay [8], in assay [9], in assay [10], in assay [11] and in [13]. In addition, the result in [19], in [14], in assay [15], in assay [16] and in [17] was inactive.
